Source: PubChem BioAssay AID1159580 (chemical genetic matrix, 2015)
Hit rate of the full screen: of about 5,500 compounds, about 2,000 (36%) were called active. About 18% were inconclusive and are not listed. No stated cut-off is given here; in the data, active means normalized growth mostly below about 0.91 (no sharp cut-off); inconclusive means no clear call, values can overlap the other calls; inactive means mostly above about 0.92. The list shows a part of the results.

Experiment: chemical genetic growth profiling, strain panel (AID 1159580);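 further: tested at 20 µM; growth read once vehicle control cultures reached saturation at 30 °C; 1 = growth at the plate median or of vehicle wells; lower values mean less growth of the strain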
Conditions: S. cerevisiae deletion strains, growth OD
[1] = locus YMR307W, strain GAS1, active compounds read low

Measured: normalized growth

CNCC(O)c1ccc(O)c(O)c1 (stereo not drawn)
inactive: locus YAL040C, strain CLN3, active compounds read low 1.08 | locus YCL061C, strain MRC1 (second series), active compounds read low 1 | locus YDR363W, strain ESC2, active compounds read low 1.01 | locus YER002W, strain NOP16, active compounds read low 1 | locus YGR078C, strain PAC10, active compounds read low 1.02 | locus YGR229C, strain SMI1, active compounds read low 0.982 | locus YJR075W, strain HOC1, active compounds read low 1 | locus YMR263W, strain SAP30, active compounds read low 1.01 | [1] 1 | locus YNL175C, strain NOP13, active compounds read low 0.994 | locus YNL197C, strain WHI3, active compounds read low 0.998 | locus YNL224C, strain SQS1, active compounds read low 1.02 | locus YOR083W, strain WHI5 (second series), active compounds read low 1.02

CCOC(=O)C(=O)C1(C(=O)OCC)Oc2cc(OC)cc(OC)c2C(=O)C1c1ccccc1 (stereo not drawn)
inactive: locus YAL021C, strain ccr4, active compounds read low 0.981 | locus YAL026C, strain drs2, active compounds read low 0.96 | locus YAL030W, strain snc1, active compounds read low 0.96 | locus YBL061C, strain skt5, active compounds read low 0.951 | locus YBR009C, strain hhf1, active compounds read low 0.908 | locus YBR023C, strain chs3, active compounds read low 0.954 | locus YBR171W, strain sec66, active compounds read low 0.939 | locus YBR229C, strain ROT2, active compounds read low 0.986 | locus YBR231C, strain swc5, active compounds read low 0.961 | locus YBR279W, strain paf1, active compounds read low 0.965 | locus YCL011C, strain gbp2, active compounds read low 0.925 | locus YCL016C, strain dcc1, active compounds read low 0.972 | locus YCL029C, strain bik1, active compounds read low 0.989 | locus YCL061C, strain MRC1, active compounds read low 0.938 | locus YCL069W, strain vba3, active compounds read low 0.96 | locus YCR088W, strain abp1, active compounds read low 0.967 | locus YDL005C, strain med2, active compounds read low 0.961 | locus YDL035C, strain GPR1, active compounds read low 0.967 | locus YDL040C, strain nat1, active compounds read low 0.961 | locus YDL074C, strain BRE1, active compounds read low 0.913 | locus YDL101C, strain DUN1, active compounds read low 0.959 | locus YDL185W, strain tfp1, active compounds read low 0.969 | locus YDL192W, strain arf1, active compounds read low 0.945 | locus YDR001C, strain nth1, active compounds read low 0.947 | locus YDR069C, strain doa4, active compounds read low 0.967 | locus YDR101C, strain arx1, active compounds read low 0.955 | locus YDR137W, strain rgp1, active compounds read low 0.904 | locus YDR159W, strain sac3, active compounds read low 0.928 | locus YDR162C, strain NBP2, active compounds read low 0.987 | locus YDR195W, strain ref2 1.01 | locus YDR297W, strain sur2, active compounds read low 0.949 | locus YDR318W, strain mcm21, active compounds read low 0.936 | locus YDR334W, strain swr1, active compounds read low 0.965 | locus YDR335W, strain msn5, active compounds read low 0.971 | locus YDR388W, active compounds read low 0.968 | locus YDR392W, strain spt3, active compounds read low 0.767 | locus YDR502C, strain sam2, active compounds read low 0.928 | locus YEL003W, strain gim4, active compounds read low 0.948 | locus YEL037C, strain rad23, active compounds read low 0.964 | locus YEL061C, strain CIN8 (second series), active compounds read low 0.929 | locus YEL061C, strain CIN8, active compounds read low 0.99 | locus YER015W, strain faa2, active compounds read low 0.952 | locus YER016W, strain bim1, active compounds read low 0.976 | locus YER110C, active compounds read low 0.953 | locus YER111C, strain swi4, active compounds read low 0.946 | locus YER155C, strain BEM2 (second series), active compounds read low 0.875 | locus YER155C, strain BEM2, active compounds read low 0.966 | locus YER167W, strain BCK2, active compounds read low 0.97 | locus YFR010W, strain ubp6, active compounds read low 0.956 | locus YGL078C, strain dbp3, active compounds read low 0.938 | locus YGL086W, strain mad1, active compounds read low 0.942 | locus YGL173C, strain kem1, active compounds read low 0.947 | locus YGL227W, strain vid30, active compounds read low 0.926 | locus YGL240W, strain doc1, active compounds read low 0.911 | locus YGL248W, strain PDE1, active compounds read low 0.945 | locus YGL253W, strain hxk2, active compounds read low 0.972 | locus YGR135W, strain pre9, active compounds read low 0.915 | locus YGR252W, strain gcn5, active compounds read low 0.791 | locus YHR013C, strain ard1, active compounds read low 0.95 | locus YHR027C, strain rpn1, active compounds read low 0.987 | locus YHR030C, strain SLT2, active compounds read low 0.993 | locus YHR079C, strain IRE1 (second series), active compounds read low 0.961 | locus YHR094C, strain hxt1, active compounds read low 0.951 | locus YHR129C, strain ARP1, active compounds read low 0.966 | locus YHR142W, strain chs7, active compounds read low 0.95 | locus YHR200W, strain rpn10, active compounds read low 0.942 | locus YIL066C, strain RNR3, active compounds read low 0.983 | locus YIL073C, strain SPO22, active compounds read low 0.929 | locus YIL125W, strain kgd1, active compounds read low 0.971 | locus YIR030C, strain dcg1, active compounds read low 0.962 | locus YJL092W, strain hpr5, active compounds read low 0.941 | locus YJL095W, strain BCK1 (second series), active compounds read low 0.973 | locus YJL095W, strain BCK1, active compounds read low 0.907 | locus YJL115W, strain asf1, active compounds read low 0.979 | locus YJL134W, strain LCB3, active compounds read low 0.989 | locus YJL154C, strain vps35, active compounds read low 0.968 | locus YJL164C, strain tpk1, active compounds read low 0.95 | locus YJL166W, strain qcr8, active compounds read low 0.926 | locus YJL168C, strain set2, active compounds read low 0.966 | locus YJL187C, strain SWE1 (second series), active compounds read low 0.948 | locus YJL187C, strain SWE1, active compounds read low 0.953 | locus YJR043C, strain POL32, active compounds read low 0.998 | locus YKL009W, strain mrt4, active compounds read low 0.899 | locus YKL068W, active compounds read low 0.955 | locus YKL085W, strain MDH1 (second series), active compounds read low 0.959 | locus YKL085W, strain MDH1, active compounds read low 0.959 | locus YKL160W, strain elf1, active compounds read low 0.966 | locus YKL190W, strain CNB1, active compounds read low 0.989 | locus YKR001C, strain vps1, active compounds read low 0.958 | locus YKR026C, strain gcn3, active compounds read low 0.932 | locus YLL001W, strain dnm1, active compounds read low 0.964 | locus YLL026W, active compounds read low 0.969 | locus YLL041C, strain sdh2, active compounds read low 0.966 | locus YLR027C, strain aat2, active compounds read low 0.95 | locus YLR039C, strain RIC1, active compounds read low 0.983 | locus YLR058C, strain SHM2, active compounds read low 0.959 | locus YLR102C, strain apc9, active compounds read low 0.962 | locus YLR221C, strain rsa3, active compounds read low 0.91 | locus YLR258W, strain gsy2, active compounds read low 0.959 | locus YLR262C, strain YPT6 (second series), active compounds read low 0.906 | locus YLR262C, strain YPT6, active compounds read low 0.978 | locus YLR268W, strain sec22, active compounds read low 0.955 | locus YLR320W, strain mms22, active compounds read low 0.889 | locus YLR342W, strain FKS1, active compounds read low 0.919 | locus YLR357W, strain rsc2, active compounds read low 0.916 | locus YLR370C, strain arc18, active compounds read low 0.938 | locus YLR371W, strain rom2, active compounds read low 0.962 | locus YLR384C, strain iki3, active compounds read low 0.95 | locus YML016C, strain PPZ1, active compounds read low 0.989 | locus YML032C, strain rad52, active compounds read low 0.961 | locus YML120C, strain ndi1, active compounds read low 0.919 | locus YML124C, strain tub3, active compounds read low 0.94 | locus YMR058W, strain fet3, active compounds read low 0.946 | locus YMR078C, strain ctf18, active compounds read low 0.94 | locus YMR125W, strain sto1, active compounds read low 0.979 | locus YMR129W, active compounds read low 0.936 | locus YMR205C, strain PFK2, active compounds read low 0.877 | locus YMR223W, strain ubp8, active compounds read low 0.949 | locus YMR231W, strain pep5, active compounds read low 0.988 | [1] 0.949 | locus YNL067W, strain RPL9B, active compounds read low 0.965 | locus YNL153C, strain GIM3, active compounds read low 0.986 | locus YNL209W, strain ssb2, active compounds read low 0.972 | locus YNL233W, strain BNI4, active compounds read low 0.917 | locus YNL248C, strain rpa49, active compounds read low 0.986 | locus YNL250W, strain rad50, active compounds read low 0.96 | locus YNL271C, strain bni1, active compounds read low 0.976 | locus YNL298W, strain CLA4, active compounds read low 0.965 | locus YNL322C, strain KRE1 (second series), active compounds read low 0.948 | locus YNL322C, strain KRE1, active compounds read low 0.983 | locus YNR049C, strain mso1, active compounds read low 0.966 | locus YNR052C, strain pop2, active compounds read low 0.985 | locus YOL012C, strain htz1 1.05 | locus YOL147C, strain pex11, active compounds read low 0.94 | locus YOR001W, strain rrp6, active compounds read low 0.987 | locus YOR061W, strain CKA2, active compounds read low 1 | locus YOR069W, strain VPS5, active compounds read low 0.979 | locus YOR070C, strain gyp1, active compounds read low 0.968 | locus YOR080W, strain dia2, active compounds read low 0.965 | locus YOR083W, strain WHI5, active compounds read low 0.956 | locus YOR106W, strain vam3, active compounds read low 0.974 | locus YOR136W, strain idh2, active compounds read low 0.962 | locus YOR144C, strain elg1, active compounds read low 0.959 | locus YOR184W, strain ser1, active compounds read low 0.876 | locus YOR265W, strain rbl2, active compounds read low 0.964 | locus YOR270C, strain vph1, active compounds read low 0.878 | locus YOR316C, strain cot1, active compounds read low 0.963 | locus YPL051W, strain arl3, active compounds read low 0.984 | locus YPL078C, strain atp4, active compounds read low 0.964 | locus YPL106C, strain sse1, active compounds read low 0.943 | locus YPL240C, strain hsp82, active compounds read low 0.968 | locus YPR119W, strain clb2, active compounds read low 0.946 | locus YPR141C, strain kar3, active compounds read low 0.951 | locus YPR163C, strain tif3, active compounds read low 0.97 | locus YPR167C, strain met16, active compounds read low 0.929 | strain wtn01, active compounds read low 0.945
active: locus YBR021W, strain FUR4, active compounds read low 0.818 | locus YGL167C, strain pmr1, active compounds read low 0.911 | locus YJL129C, strain trk1, active compounds read low 0.862 | locus YKR091W, strain srl3, active compounds read low 0.929 | locus YLR330W, strain CHS5, active compounds read low 0.906 | locus YLR418C, strain cdc73, active compounds read low 0.804 | locus YNL071W, strain lat1, active compounds read low 0.915 | locus YNL307C, strain MCK1, active compounds read low 0.888 | locus YOR290C, strain snf2, active compounds read low 0.863
